# According to the supplement of paper PMC12494721:
# Counter-ions that a name gives are not always drawn.
# Test system: Klebsiella aerogenes DSM 30053
# Assay: growth (OD595) fold change vs plate DMSO controls (fold change (ratio)); higher = more growth
# Conditions: 20 µM; incubation time: 27 h, anaerobic, 37 °C
# Procedure, shortened: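 The reported measure is growth: the fold change against the median of DMSO controls on the plate. Absorbance at 595 nm from anaerobic 96-well mGAM cultures grown for 27 h at 37 °C was blank-subtracted, corrected for background with 20 µM compound solutions in water, and converted to OD with a calibration factor of 5. Fold changes above 1.5 appear as NA, and values are the mean of 2 biological replicates.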
row,Structure (SMILES),growth
1,C[C@@H]1C[C@@H]([C@H](O)CC2CC(=O)NC(=O)C2)C(=O)[C@@H](C)C1 [Cycloheximide],0.995
2,CCNC1(c2cccs2)CCCCC1=O (stereo unspecified) [Tiletamine hydrochloride],0.995
3,CCCC1COC(Cn2cncn2)(c2ccc(Cl)cc2Cl)O1 (stereo unspecified),0.987
4,ClC1C(Cl)C(Cl)C(Cl)C(Cl)C1Cl (stereo unspecified),1
5,CN1C[C@H](CNC(=O)OCc2ccccc2)C[C@@H]2c3cccc4c3c(cn4C)C[C@H]21 [Metergoline],1.03
6,O=[N+]([O-])O[C@@H]1CO[C@H]2[C@@H]1OC[C@@H]2O [Isosorbide mononitrate],1.07
7,C[N+]1(C)CCCCC1,1.02
8,N#Cc1nn(-c2c(Cl)cc(C(F)(F)F)cc2Cl)c(N)c1[S+]([O-])C(F)(F)F (stereo unspecified),0.977
9,COCC(=O)N(c1c(C)cccc1C)[C@H](C)C(=O)OC,1.03
10,Cc1cc(C(F)(C(F)(F)F)C(F)(F)F)ccc1NC(=O)c1cccc(I)c1C(=O)NC(C)(C)CS(C)(=O)=O,1.02
11,CC1C=CC=CCCC=CC=CC=CC=CC(OC2OC(C)C(O)C(N)C2O)CC2OC(O)(CC(O)C(O)CCC(O)CC(O)CC(O)CC(=O)OC(C)C(C)C1O)CC(O)C2C(=O)O (stereo unspecified) [Nystatine],1.01
12,CCOC(=O)CC(SP(=S)(OC)OC)C(=O)OCC (stereo unspecified),1.01
13,Fc1ccc([C@]2(Cn3cncn3)O[C@H]2c2ccccc2Cl)cc1 (racemic),0.994
14,O=C(Nc1ccccc1-c1ccc(Cl)cc1)c1cccnc1Cl,0.996
15,CCN(CC)c1nc(C)cc(OP(=S)(OC)OC)n1,0.98
16,O=C(O[C@H]1C[N+]2(CCCOc3ccccc3)CCC1CC2)C(O)(c1cccs1)c1cccs1 [Aclidinium bromide],1.03
17,CCC(C)(c1ccc(O)cc1)c1ccc(O)cc1 [Bisphenol B],0.977
18,CNC(=O)/C=C(\C)OP(=O)(OC)OC,1.01

row,Structure (SMILES),growth
1,CO/C=C(/C(=O)OC)c1ccccc1Oc1cc(Oc2ccccc2C#N)ncn1,1.01
2,C[C@@H]1CN([C@H]2CC[C@](C#N)(c3ccc(F)cc3)CC2)CC[C@]1(C(=O)O)c1ccccc1 [Levocabastine hydrochloride],1.02
3,O=C(O)c1nc(Cl)ccc1Cl,1.01
4,CCn1cc(C(=O)O)c(=O)c2cc3c(cc21)OCO3 [Oxolinic acid],0.348
5,CC(C)(C)C(O)(CCc1ccc(Cl)cc1)Cn1cncn1 (stereo unspecified),1.01
6,C[C@]12C=CC(=O)C=C1CC[C@@H]1[C@@H]2CC[C@@]2(C)[C@H]1CC[C@]2(C)O [Methandrostenolone],1
7,COP(=S)(OC)Oc1nc(Cl)c(Cl)cc1Cl,1.02
8,O=C(O)C(F)(F)C(F)(F)C(F)(F)C(F)(F)C(F)(F)C(F)(F)F [PFHpA (Perfluoroheptanoic acid)],0.994
9,OCC(O)CCl (racemic),0.97
10,CC(=O)O[C@H]1CC[C@@]2(C)C(=CC[C@@H]3[C@@H]2CC[C@]2(C)C(=O)CC[C@@H]32)C1 [Dehydroisoandosterone 3-acetate],0.994
11,CC(C)N(C(=O)COc1nnc(C(F)(F)F)s1)c1ccc(F)cc1,1.01
12,CC(=O)OCC(=O)[C@H]1CC[C@H]2[C@@H]3CC[C@H]4C[C@H](O)CC[C@]4(C)[C@H]3C(=O)C[C@]12C [Alfadolone acetate],0.997
13,C[C@]12CC[C@@H]3c4ccc(OC(=O)N(CCCl)CCCl)cc4CC[C@H]3[C@@H]1CC[C@@H]2O [Estramustine],0.983
14,CCC(=O)Nc1ccc(Cl)c(Cl)c1,0.942
15,O=P1(N(CCCl)CCCl)NCCCO1 (stereo unspecified) [Cyclophosphamide],0.997
16,Cc1cc(C(C#N)c2ccc(Cl)cc2)c(Cl)cc1NC(=O)c1cc(I)cc(I)c1O (stereo unspecified) [Closantel],1.03
17,COP(=S)(OC)SCN1C(=O)c2ccccc2C1=O,1.05
18,C#CCOc1ccc(CCNC(=O)C(OCC#C)c2ccc(Cl)cc2)cc1OC (stereo unspecified),1.03
